Screening results (PubChem BioAssay)
Shown are actives, neighbours in structure and some others; about 2.3% of the full set was active somewhere.
Tau fibril FP: tau fibrillization inhibition (FP). 280,000 compounds, 0.39% hits. P10636. K18 P301L tau heparin fibrillization, Alexa594 FP, 6 h. AID 1468. Potency, µM (series often up to 57.7 µM), for the others: top-dose activity, negative = inhibition, actives largely listed as inhibitors; note: potency is the fitted concentration of half-maximal effect; nearly all actives have a fitted effect of over 55% in size
Target sequence (P10636 561-689 P618L limits assumed): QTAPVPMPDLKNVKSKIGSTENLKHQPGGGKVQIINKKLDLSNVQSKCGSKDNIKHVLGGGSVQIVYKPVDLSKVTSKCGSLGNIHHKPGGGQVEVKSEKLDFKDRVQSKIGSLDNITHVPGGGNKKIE
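Heparin (20 uM) drove fibril formation of recombinant tau K18 P301L, 15 uM unlabeled with 0.24 uM Alexa 594 label, for 6 hr at 37 C in 100 mM sodium acetate pH 7. Fluorescence polarization (555/632 nm) read 1 hr after 30 uM ThT.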
FBPA coupling cs: inhibits coupling enzyme system, counter-screen for aldolase hits | coupling enzyme system counterscreen, AmpLite Red fluorescence | activity change, negative = inhibition, % at 58.2 µM, hits read low | 290,000 compounds, 0.67% hits | AID 2472; in the data active = activity change below about -30%
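Activity here indicates interference with the coupling reaction, not aldolase inhibition. Compounds at 57.5 uM final met coupling enzymes for 10 min at RT; substrate and AmpLite Red detection followed, with a 525/598 nm fluorescence read after 20 min.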
Tau ThT inhib: inhibitors of human tau fibril formation, thioflavin T binding; 270,000 compounds, 2.1% hits; Potency, µM (highest dose often 57.4 µM), inactives show at the top dose activity, negative = inhibition, usual class: inhibitors; recombinant tau K18 P301L, heparin-induced fibrillization, ThT fluorescence; P10636; AID 1460; note: potency is the fitted concentration of half-maximal effect; nearly all actives have a fitted effect of over 55% in size
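Fibril formation assay: tau K18 P301L at 15 uM with trace Alexa 594 label, heparin inducer 20 uM, pH 7 sodium acetate buffer, 37 C for 6 hr; endpoint ThT signal.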
Tau fluor counter: counter-screen for tau fibril formation inhibitors; tau K18 P301L Alexa594 fluorescence, heparin fibrillization; Potency, µM (series often up to 57.7 µM), without a hit: top-dose activity change, negative = decrease; 280,000 compounds, 0.93% hits; note: potency is the fitted concentration of half-maximal effect; nearly all actives have a fitted effect of over 55% in size
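Human tau K18 P301L (15 uM unlabeled, 0.24 uM Alexa 594-labeled) in 100 mM sodium acetate pH 7 with 20 uM heparin, 6 hr at 37 C. ThT 30 uM added, 1 hr ambient; Alexa 594 FP and total fluorescence read at 555/632 nm.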
USP1 inh: inhibitors of human USP1/UAF1 deubiquitinase; recombinant USP1/UAF1, Ub-Rhodamine cleavage fluorescence; O94782; Potency, µM (top dose mostly 57.1 µM), for inactives: top-dose activity change, negative = inhibition, most hits filed as inhibitors; 390,000 compounds, 0.23% hits; note: potency is the fitted concentration of half-maximal effect; nearly all actives have a fitted effect of over 60% in size
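In this screen, compounds sit with the deubiquitinase complex (1nM) for 15 min at room temperature before Ub-Rho is added at 150nM final. Fluorescence rise is then followed for 6 reads every 60 seconds.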
The depositor's hits bear a star; ? = inconclusive; . = no result shown; [ ] = dose if it differs, or a comment. Unless noted, calls come from the whole dose curve; as a rule, active = well fitted curve in the direction sought with a large enough effect; inconclusive = small, poorly fitted or top-dose-only effect, or another doubt; inactive = no such curve, though single readings can be large; an effect the other way counts as inactive or inconclusive. % is set by controls: 0 for no effect and ±100 for the full control effect.

SMILES	Tau fibril FP	FBPA coupling cs	Tau ThT inhib	Tau fluor counter	USP1 inh
CC(=O)c1ccc2c(c1)C1C=CCC1C(C(=O)O)N2 (configuration not stated)	2%	3	11%	14%	32µM*
COC(=O)N[C@H](c1ccccc1)C(C(C)=O)C(=O)OC (some centres not stated)	1%	9	1%	3%	.
Cc1cc(C)n(C)c(=O)c1C#N	4%	0	2%	7%	-5%
O=C(O)c1ccccc1Nc1cccc(OCc2ccc3ccccc3n2)c1	-2%	-8	14µM*	8.9µM*[quencher]	-13%
O=C(Nc1nc2ccc(F)cc2s1)c1nc(S(=O)(=O)Cc2ccccc2)ncc1Cl	-13%	.	7.1µM*	-30%	-20%
CN(Cc1ccccc1)C(=O)c1ccc(CSc2nc3cccnc3n2Cc2ccccc2)cc1	12%	.	-10%	-11%	-4%
Cc1cccc(NS(=O)(=O)c2ccc3c(c2)C(C)(C)C(=O)N3C)c1	0%	.	2%	-5%	-2%
C=C(C)COc1ccc(-c2[nH]ncc2-c2ccc(OC)cc2)c(O)c1	?	-3	-15%	11µM*[quencher]	?
Cc1ccc(NC(=O)CN(C)S(=O)(=O)c2ccc3c(c2)n(C)c(=O)c(=O)n3C)cc1F	-3%	.	13%	6%	-7%
Clc1cccc(-n2ncc3c(Nc4ccc5c(c4)OCCO5)ncnc32)c1	?	.	?	6.3µM*[quencher]	?
Nc1cc([N+](=O)[O-])ccc1Nc1ccc(O)cc1	?	-4	13µM*	20µM*[quencher]	-5%
C(=C\c1nc(-c2ccccc2)oc1Nc1ccc2ccccc2c1)/c1ccccc1	8%	1	-6%	-5%	.
CCOC(=O)C1=C(C)N=c2s/c(=C3\C(=O)Nc4ccccc43)c(=O)n2C1c1ccc2c(c1)OCO2 (configuration not stated)	?	1	18µM*	?	-26%
COc1cc(CN(C)C(=O)C(=O)c2c[nH]c3ccccc23)ccc1O	.	.	.	.	2%
CN1CCc2c(sc3ncn4nc(-c5ccccc5O)nc4c23)C1	?	0	28µM*	-26%	.
COc1cc(Cl)c(S(=O)(=O)NCCc2c(C)[nH]c3c(C)cccc23)cc1Cl	22%	.	?	16µM*[quencher]	-26%
CCOCCCNC(=O)C1CCN(c2cc(C)nc3c(-c4ccc(Cl)cc4)c(C)nn23)CC1	2%	.	-11%	-17%	-28%
Oc1cc(OCc2ccccc2)ccc1-c1[nH]ncc1-c1ccccc1	25µM*	-7	-13%	10µM*[quencher]	-12%
CCN(C(=O)CCS(=O)(=O)c1ccc2c(c1)CCN2C(C)=O)c1cccc(C(F)(F)F)c1	-5%	.	-6%	-11%	-25%
COc1cccc([C@@H]2Oc3ccc(OC)cc3/C(=N/O[C@@H](C)c3cc(-c4c(C)cc(C)cc4C)no3)[C@@H]2O)c1	1%[11.6 µM]	-1	-5%[11.5 µM]	-12%[11.6 µM]	.
COc1ccc2nc(SCC(C)=O)c(C#N)cc2c1	10%	-1	4.5µM*	-28%	13%
CCCN1C(=O)/C(=C/c2c(N3CCNC(=O)C3CC(=O)OC)nc3c(C)cccn3c2=O)SC1=S (configuration not stated)	-2%	-5	5.6µM*	-20%	.
CCC(=O)Nc1nc(C)c(-c2csc(Nc3cccc(C(=O)O)c3)n2)s1	6%	-8	4µM*	-21%	-26%
CN(C)c1ccc(C2NCCS2)cc1 (configuration not stated)	?	-1	28µM*	-15%	-19%
O=c1c2sccc2n(Cc2cc(=O)n3ccccc3n2)c(=O)n1-c1cccc(C(F)(F)F)c1	-5%	.	-8%	-10%	-17%
SMILES	Tau fibril FP	FBPA coupling cs	Tau ThT inhib	Tau fluor counter	USP1 inh
O=C1C(Cl)=C(N2CCN(c3ccccc3[N+](=O)[O-])CC2)C(=O)c2ccccc21	10µM*	-41*	3.5µM*	8.9µM*[quencher]	?
COc1ccccc1OC(C)C(=O)Nc1c(C(=O)c2ccc(Cl)cc2)oc2ccccc12 (configuration not stated)	?	.	-6%	-23%	-16%
N#Cc1c(NC(=O)c2ccc(Br)o2)n(-c2ccccc2)c2nc3ccccc3nc12	-14%	-31*	25µM*	-26%	6.3µM*
COc1ccc2c(c1)S(=O)(=O)c1ccccc1N2	10%	-2	-7%	?	-14%
CC(=O)/C(N)=N/Nc1cccc(Cl)c1	16%	0	?	?	-22%
COc1ccc(O[C@H]2C=C[C@@H](c3ccccc3)O[C@H]2CO/N=C(/C)CCC(=O)OC[C@@H]2O[C@H](C#Cc3ccccc3)C=C[C@@H]2Oc2ccc(C)cc2)cc1	-1%[11.6 µM]	1	-10%[11.5 µM]	-7%[11.6 µM]	.
CCN(CC)c1ccc(C(=O)O)cc1	-21%	-1	-9%	-16%	3%
COc1ccccc1C(=O)NCc1ccc2c(c1)CCN2C(=O)c1ccncc1	-6%	.	-2%	-3%	-13%
CCOC(=O)C1=C(SCC)c2cc3c(n2C1=O)CCCC3	?	-4	11µM*	?	-18%
CCOC(=O)c1cccc2c1-c1ccccc1/C2=N/O	?	3	-23%	?	-19%
COc1ccc(Nc2nc(-c3sc(C)nc3C)cs2)cc1	.	-7	.	.	-21%
Cc1ccccc1C(=O)Nc1ccc(N2CCCC2)cc1	3%	-11	?	?	1%
COC(=O)C1=C(C)N(CCc2c[nH]c3ccccc23)C(=O)/C1=C\N(C)C	-17%	-3	14µM*	?	-2%
CC(=O)Nc1ccc(/C=C/c2ccc3c([N+](=O)[O-])cccc3n2)cc1	14%	1	1.4µM*	-11%	-5%
CCOc1ccc(/C=C2\SC(=O)N(c3ccc(O)cc3)C2=O)cc1OC	-3%[0.0958 µM]	5	.	4%[0.0958 µM]	2%
COc1ccc(C)cc1NC(=O)c1cc2c(=O)n3cccc(C)c3nc2s1	4%	.	-6%	-7%	-3%
O=C(Nc1ccc(OC(F)(F)F)cc1)C(Cc1ccccc1)NS(=O)(=O)c1cccc2nsnc12 (configuration not stated)	16µM*	.	5%	?	-10%
COc1cccc([C@H]2Nc3ccc(S(=O)(=O)Nc4cc(C)ccc4C)cc3[C@H]3C=CC[C@H]32)c1	4%	.	?	?	?
Cc1nn(CC(=O)NC(C)c2ccccc2)c(=O)c2cc3occc3n12 (configuration not stated)	3%	.	12%	12%	0%
CSc1nc(N(CCO)CCO)c2sc3nc(-c4ccco4)c4c(c3c2n1)CCC4	?	4	25µM*	?	?
S=C(NCc1ccc2[nH]c3c(c2c1)CCCC3)Nc1ccccc1	12%	-3	?	13µM*[quencher]	-13%
COc1ccc(C(=O)/C(C#N)=N/Nc2cccc([N+](=O)[O-])c2)cc1	5%	6	7.9µM*	?	-4%
C/C(=N/Nc1cc(-c2ccccc2)nc(-c2ccccc2)n1)c1ccc(O)cc1	?	-5	?	7.1µM*[quencher]	-12%
